{"source": "PubChem BioAssay (NCATS)", "key": {"[1]": {"target": "Nuclear receptor ROR-gamma (Homo sapiens) (UniProt P51449)", "sequence (P51449 whole entry, looked up)": "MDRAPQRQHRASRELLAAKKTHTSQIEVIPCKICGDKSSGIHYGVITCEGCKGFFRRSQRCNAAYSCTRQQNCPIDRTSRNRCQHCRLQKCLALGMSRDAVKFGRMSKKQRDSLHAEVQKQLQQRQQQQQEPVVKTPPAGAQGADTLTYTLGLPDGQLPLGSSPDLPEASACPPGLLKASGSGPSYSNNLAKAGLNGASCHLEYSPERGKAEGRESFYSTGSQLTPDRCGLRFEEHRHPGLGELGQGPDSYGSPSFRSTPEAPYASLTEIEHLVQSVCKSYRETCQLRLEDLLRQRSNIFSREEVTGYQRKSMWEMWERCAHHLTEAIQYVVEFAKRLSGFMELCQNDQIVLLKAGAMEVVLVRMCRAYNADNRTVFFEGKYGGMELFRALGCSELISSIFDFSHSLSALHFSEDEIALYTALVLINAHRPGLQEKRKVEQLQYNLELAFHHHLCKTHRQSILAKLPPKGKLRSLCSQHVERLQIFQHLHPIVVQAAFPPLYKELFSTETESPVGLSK", "assay": "qHTS assay for small molecule antagonists of the retinoid-related orphan receptor gamma (ROR-gamma) signaling pathway (AID 651802; active = well fitted curve in the direction sought with a large enough effect; an effect the other way counts as inactive or inconclusive; note: nearly all actives have a fitted effect of over 60% in size)", "in_short": "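CHO cells carrying TET-inducible ROR-gamma and an ROR response element–luciferase reporter were exposed to compound, then induced with doxycycline. After 16hr at 37C, luminescence was read; lower signal indicates antagonism.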"}, "[2]": {"assay": "qHTS assay for small molecule antagonists of the retinoid-related orphan receptor gamma (ROR-gamma) signaling pathway - cell viability counter screen (AID 720652);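 note: compound exposure lasted 16 hr before ATP read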", "in_short": "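Counter screen in CHO cells carrying TET-inducible ROR-gamma and an ROR response element-luciferase reporter; cells plated 5 hr, compound pinned, doxycycline added, then 16 hr at 37 C. Viability read as intracellular ATP by CellTiter-Glo luminescence.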"}, "[3]": {"assay": "qHTS assay for small molecule agonists of the antioxidant response element (ARE) signaling pathway measured by Nrf2-dependant transcriptional activity - cell viability counter screen (AID 720653)", "settings": "ARE-bla HepG2 viability, CellTiter-Glo ATP luminescence, 16 h; active compounds read low", "in_short": "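ARE-bla HepG2 cells (2,000/well) rested 5 hrs at 37C/5% CO2, then exposed to compounds in DMSO for 16 hrs. Viability was read in the same wells as intracellular ATP by luminescence, 30 min at room temperature after reagent addition.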"}, "[4]": {"target": "Arylsulfatase A (Homo sapiens) (UniProt P15289)", "sequence (P15289 whole entry, looked up)": "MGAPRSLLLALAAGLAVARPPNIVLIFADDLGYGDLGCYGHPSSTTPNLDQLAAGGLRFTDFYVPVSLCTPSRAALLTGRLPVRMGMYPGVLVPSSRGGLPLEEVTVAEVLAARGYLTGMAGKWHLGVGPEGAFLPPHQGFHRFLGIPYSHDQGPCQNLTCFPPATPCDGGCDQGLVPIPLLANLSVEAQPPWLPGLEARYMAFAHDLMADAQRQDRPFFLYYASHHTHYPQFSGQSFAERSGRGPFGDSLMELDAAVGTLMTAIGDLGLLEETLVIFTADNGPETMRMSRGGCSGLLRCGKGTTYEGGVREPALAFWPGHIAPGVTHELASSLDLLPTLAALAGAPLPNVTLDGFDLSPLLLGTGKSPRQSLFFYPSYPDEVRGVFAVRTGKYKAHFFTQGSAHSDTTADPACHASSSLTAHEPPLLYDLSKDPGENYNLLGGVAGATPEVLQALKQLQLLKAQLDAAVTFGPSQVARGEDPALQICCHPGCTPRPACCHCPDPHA", "assay": "qHTS screen for enhancers of Arylsulfatase A (ASA1): LOPAC Validation Assay (AID 720538; active = well fitted curve in the direction sought with a large enough effect; an effect the other way counts as inactive or inconclusive)", "settings": "outcome: at 57.5 µM (top of the series)", "in_short": "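First, ASA-I179S fibroblasts from an MLD patient adhered for 6 hrs. Next, compounds were added for 48h. Then pNCS substrate (0.5mM final) with lysis buffer reacted 14h at room temperature before NaOH stop and fluorescence measurement.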"}, "[5]": {"assay": "qHTS for compounds that reverse cellular toxicity of Amyloid beta (A-beta) peptide in yeast: LOPAC Validation Assay (AID 720559; active = well fitted curve in the direction sought with a large enough effect; an effect the other way counts as inactive or inconclusive)", "in_short": "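Activity is expressed relative to DMSO and an equimolar ferric chloride/clioquinol mix. Compounds were pinned into medium with A-beta-expressing yeast, grown 48 hr at 30 C, then read by absorbance at 600 nm.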"}, "[6]": {"assay": "qHTS for Activators of Parkin Expression: LOPAC Validation Assay (NLuc Reporter) (AID 720572; active = well fitted curve in the direction sought with a large enough effect; an effect the other way counts as inactive or inconclusive)", "excerpt": "Parkin is an E3 ubiquitin ligase localized in the cytosol of cells expressed in many tissues, including brain, skeletal muscle, heart and liver tissues. One hour after stress induction by mitochondrial uncouplers (which mimic mitochondria damage by decreasing the mitochondrial inner membrane electrochemical gradient that is used to produce ATP), Parkin translocates from the cytosol to mitochondria in many cultured cell types, including neurons and HeLa cells. Administration of other mitochondrial poisons, such as Paraquat and azide in cells lacking mitochondrial DNA (mtDNA), induces Parkin translocation to mitochondria. […] It was proposed that Parkin (together with Pink1) mediates a mitochondrial quality control pathway to maintain organelle population fidelity by removing damaged mitochondria. Understanding the normal physiologic role of Parkin (and Pink1) may uncover novel treatment strategies for sporadic Parkinson's disease patients with mutation in these genes.\nA cell based qHTS in 1536 well format was developed assess modulation of Parkin expression using a neuronal cell line that stably expresses a stably expresses a luminescent coincidence reporter (FLuc and NLuc reporters) behind the Parkin promoter. The LOPAC library is used to validate the assay for quantitative high-throughput screening. The data herein reports the signal from the NLuc reporter. An increase in this signal = activation of Parkin expression. For this assay , a positive control normalized signal increase corresponding to a high quality qHTS curve class in both luminescent channels is the desired outcome for this assay.\nNIH Chemical Genomics Center [NCGC]\nNIH Molecular Libraries Probe Centers Network [MLPCN]\nAssay Submitter (PI): Richard Youle, National Institute of Neurological Disorders and Strokes (NINDS), NIH\n[1] Narendra, D., et al., Parkin is recruited selectively to impaired mitochondria and promotes their autophagy. J Cell Biol, 2008. 183(5): p.\n[2] Suen, D.F., et al., Parkin overexpression selects against a deleterious mtDNA mutation in heteroplasmic cybrid cells. Proc Natl Acad Sci U S A, 2010. […] 11835-40.\n[3] Cheng K, Inglese J. A coincedence reporter-gene system for high-throughput screening. Nat Methods. 2012: 9(10);937\nFive microliters (1,500 cells/well) of the Parkin coincidence reporter cells were seeded to 1536 well assay plates (Greiner Catalog # 789173-F) and incubated at 37 C, 5% CO2 for 24 hours. Compounds (23 nL) were pinned using the Kalypsys robotic system equipped with 1536 pin head adaptor in 7-point dose response. […] The FLuc luminescence signal was obtained using the PerkinElmer ViewLux plate imager and then 2 uL of NanoLuc detection reagent was added to the plates. […]"}, "[7]": {"assay": "qHTS for Activators of Parkin Expression: LOPAC Validation Assay (FLuc Reporter) (AID 720573; active = well fitted curve in the direction sought with a large enough effect; an effect the other way counts as inactive or inconclusive)", "in_short": "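A neuronal cell line harbouring FLuc and NLuc reporters behind the Parkin promoter was exposed to compounds for 24 h. Firefly luciferase signal, measured after 10 min with detection reagent, was scaled to DMSO and positive-control wells.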"}, "[8]": {"target": "T1, Hexokinase-4 (Homo sapiens) + Glucokinase regulatory protein (Homo sapiens) (UniProt P35557+Q14397)", "T1 sequence (P35557 whole entry, looked up)": "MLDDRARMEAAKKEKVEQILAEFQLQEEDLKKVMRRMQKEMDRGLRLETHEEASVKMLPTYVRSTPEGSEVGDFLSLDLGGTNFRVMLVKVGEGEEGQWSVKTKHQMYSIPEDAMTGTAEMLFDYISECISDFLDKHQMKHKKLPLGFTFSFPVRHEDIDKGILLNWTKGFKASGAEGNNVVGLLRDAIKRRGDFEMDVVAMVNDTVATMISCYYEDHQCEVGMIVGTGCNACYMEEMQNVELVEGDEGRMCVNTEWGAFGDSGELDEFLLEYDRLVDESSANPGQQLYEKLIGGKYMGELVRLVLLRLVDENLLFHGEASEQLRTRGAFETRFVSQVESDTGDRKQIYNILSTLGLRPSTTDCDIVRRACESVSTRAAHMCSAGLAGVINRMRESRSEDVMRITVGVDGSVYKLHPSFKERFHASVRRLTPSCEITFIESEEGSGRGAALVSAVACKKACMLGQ", "T1 sequence (Q14397 whole entry, looked up)": "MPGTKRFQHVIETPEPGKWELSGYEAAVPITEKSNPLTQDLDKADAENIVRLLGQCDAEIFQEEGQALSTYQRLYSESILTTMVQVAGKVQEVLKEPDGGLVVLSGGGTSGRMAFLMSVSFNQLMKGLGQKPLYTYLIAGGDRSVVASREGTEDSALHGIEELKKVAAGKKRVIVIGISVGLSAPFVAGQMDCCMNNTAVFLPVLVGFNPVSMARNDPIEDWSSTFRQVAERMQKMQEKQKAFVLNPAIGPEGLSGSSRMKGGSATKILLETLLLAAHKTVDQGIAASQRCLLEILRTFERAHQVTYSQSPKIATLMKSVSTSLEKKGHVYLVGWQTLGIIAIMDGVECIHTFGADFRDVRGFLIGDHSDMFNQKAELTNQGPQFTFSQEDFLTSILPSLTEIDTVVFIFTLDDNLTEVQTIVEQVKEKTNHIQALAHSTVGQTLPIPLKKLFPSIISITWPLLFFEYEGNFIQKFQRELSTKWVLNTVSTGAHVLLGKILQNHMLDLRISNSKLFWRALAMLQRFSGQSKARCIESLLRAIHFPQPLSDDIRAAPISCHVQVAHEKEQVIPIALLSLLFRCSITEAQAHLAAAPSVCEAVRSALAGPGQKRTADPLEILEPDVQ", "assay": "qHTS assay for inhibitors of recombinant human GCK-GKRP interaction: Diaphorase-coupled assay (AID 743205; active = well fitted curve in the direction sought with a large enough effect; an effect the other way counts as inactive or inconclusive)", "in_short": "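Inhibitors of the GCK–GKRP complex relieve GKRP suppression of GCK, detected through a G6PDH–diaphorase cascade reducing resazurin. Human GST-GCK and FLAG-GKRP are used at 10 nM with 5 mM glucose and 0.4 mM ATP.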"}, "[9]": {"target": "T1, Hexokinase-4 (Homo sapiens) + Glucokinase regulatory protein (Homo sapiens)", "assay": "qHTS assay for inhibitors of recombinant human GCK-GKRP interaction: ADP-Glo assay (AID 743206; active = well fitted curve in the direction sought with a large enough effect; an effect the other way counts as inactive or inconclusive)", "in_short": "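GST-GCK and FLAG-GKRP (15 nM each in the dispensed mix, with 2 uM S6P) react with 0.4 mM ATP and 5 mM glucose (final) in Hepes pH 7.6 for 60 min at room temperature. ADP is measured by ADP-Glo luminescence.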"}, "[10]": {"assay": "qHTS assay for small molecule agonists of the antioxidant response element (ARE) signaling pathway measured by Nrf2-dependant transcriptional activity (AID 720636)", "in_short": "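Attachment 6 hr at 37 C, then compound versus DMSO vehicle for 16 hr in ARE-luc HepG2 cells (1% dialyzed FBS); luminescence recorded 30 min after ONE-Glo addition at room temperature.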"}}, "note": "Several values for one entry are separate records, joined by “and”; a condition that tells them apart may be missing. Equal values may be shown once. Results filed as inconclusive are left out. Entries that show only a call come without a potency. Activity calls are given as the source filed them. Unless noted, calls come from the whole dose curve; as a rule, active = well fitted curve in the direction sought with a large enough effect in the repeat runs; inconclusive = weak or mixed curves; inactive = no such curve, though single readings can be large; an effect the other way counts as inactive or inconclusive."}
{"smiles": "COc1ccc(C(=O)c2ccccc2)c(O)c1", "values": [{"measurement": "Potency", "setting": "[1]", "result": "inactive"}, {"measurement": "outcome", "setting": "[2]", "result": "inactive"}, {"measurement": "max response", "setting": "[3]", "result": "6% (inactive) and -1.76% (inactive)"}]}
{"smiles": "NC(N)=NCc1cccc(I)c1", "values": [{"measurement": "outcome", "setting": "[4]", "result": "inactive"}, {"measurement": "outcome", "setting": "[5]", "result": "inactive"}, {"measurement": "outcome", "setting": "[6]", "result": "inactive"}, {"measurement": "outcome", "setting": "[7]", "result": "inactive"}, {"measurement": "outcome", "setting": "[8]", "result": "inactive"}, {"measurement": "outcome", "setting": "[9]", "result": "inactive"}]}
{"smiles": "CCOc1ccc(NC(C)=O)cc1", "values": [{"measurement": "Potency", "setting": "[1]", "result": "inactive"}, {"measurement": "outcome", "setting": "[10]", "result": "inactive"}, {"measurement": "outcome", "setting": "[2]", "result": "inactive"}, {"measurement": "max response", "setting": "[3]", "result": "3.98% (inactive) and -0.784% (inactive)"}]}
{"smiles": "C=C[C@@]1(C)CC(=O)[C@]2(O)[C@@]3(C)[C@@H](O)CCC(C)(C)[C@@H]3[C@H](O)[C@H](OC(C)=O)[C@@]2(C)O1", "values": [{"measurement": "max response", "setting": "[3]", "result": "4.11% (inactive)"}]}
{"smiles": "CC1(COc2ccc(CC3SC(=O)NC3=O)cc2)CCCCC1", "note": "(stereo not given)", "values": [{"measurement": "max response", "setting": "[3]", "result": "-9.6% (inactive)"}]}
{"smiles": "NCCNc1cccc2ccccc12", "values": [{"measurement": "outcome", "setting": "[10]", "result": "inactive"}, {"measurement": "max response", "setting": "[3]", "result": "-8.07% (inactive) and -42.5% (inactive)"}]}
{"smiles": "CC1(C)OC[C@@H]2O[C@@]3(C(=O)O)OC(C)(C)O[C@H]3[C@@H]2O1", "values": [{"measurement": "outcome", "setting": "[10]", "result": "inactive"}, {"measurement": "max response", "setting": "[3]", "result": "-0.898% (inactive)"}]}
{"smiles": "C#C[C@]1(O)CC[C@H]2[C@@H]3CCC4=Cc5oncc5C[C@]4(C)[C@H]3CC[C@@]21C", "values": [{"measurement": "outcome", "setting": "[10]", "result": "inactive"}, {"measurement": "max response", "setting": "[3]", "result": "1.42% (inactive)"}]}
{"smiles": "CCCCCCCC/C=C\\CCCCCCCCN", "values": [{"measurement": "outcome", "setting": "[10]", "result": "inactive"}, {"measurement": "max response", "setting": "[3]", "result": "3.81% (inactive)"}]}
{"smiles": "C/C=C/c1ccc(O)c(OC)c1", "values": [{"measurement": "Potency", "setting": "[1]", "result": "inactive"}, {"measurement": "outcome", "setting": "[10]", "result": "inactive"}, {"measurement": "outcome", "setting": "[2]", "result": "inactive"}, {"measurement": "max response", "setting": "[3]", "result": "-8.93% (inactive) and -1.72% (inactive)"}]}
{"smiles": "CC(C)(C)NC[C@H](O)COc1nsnc1N1CCOCC1", "values": [{"measurement": "outcome", "setting": "[5]", "result": "inactive"}, {"measurement": "outcome", "setting": "[6]", "result": "inactive"}, {"measurement": "outcome", "setting": "[7]", "result": "inactive"}, {"measurement": "outcome", "setting": "[8]", "result": "inactive"}, {"measurement": "outcome", "setting": "[9]", "result": "inactive"}]}
{"smiles": "CCCCCCCCCCCCCCCC(=O)O", "values": [{"measurement": "outcome", "setting": "[10]", "result": "inactive"}, {"measurement": "max response", "setting": "[3]", "result": "-12.5% (inactive)"}]}
{"smiles": "CN(C)C(=O)Nc1ccc(Cl)c(Cl)c1", "values": [{"measurement": "max response", "setting": "[3]", "result": "12.2% (inactive)"}]}
